# Measurements taken from publication PMC7862700, “An all-to-all approach to the identification of sequence-specific readers for epigenetic DNA modifications on cytosine”.
# How the values were obtained:
# Assay in all cases: DAPPL (digital affinity profiling via proximity ligation, sequencing); 10 mM Tris-HCl pH 7.5, 50 mM NaCl, 1 mM DTT, 4% glycerol, room temperature, 30 min; GST-TFs on glutathione beads, 16-mer random dsDNA library, 0.1% formaldehyde crosslink after washing; high values mean tight binding
# Conditions in all cases: protein: recombinant; tags: N-terminal GST; dsDNA, one strand shown
# FLI1 = biological target: T1, FLI1 (Homo sapiens, UniProt Q01543 1-452)
# T1 sequence: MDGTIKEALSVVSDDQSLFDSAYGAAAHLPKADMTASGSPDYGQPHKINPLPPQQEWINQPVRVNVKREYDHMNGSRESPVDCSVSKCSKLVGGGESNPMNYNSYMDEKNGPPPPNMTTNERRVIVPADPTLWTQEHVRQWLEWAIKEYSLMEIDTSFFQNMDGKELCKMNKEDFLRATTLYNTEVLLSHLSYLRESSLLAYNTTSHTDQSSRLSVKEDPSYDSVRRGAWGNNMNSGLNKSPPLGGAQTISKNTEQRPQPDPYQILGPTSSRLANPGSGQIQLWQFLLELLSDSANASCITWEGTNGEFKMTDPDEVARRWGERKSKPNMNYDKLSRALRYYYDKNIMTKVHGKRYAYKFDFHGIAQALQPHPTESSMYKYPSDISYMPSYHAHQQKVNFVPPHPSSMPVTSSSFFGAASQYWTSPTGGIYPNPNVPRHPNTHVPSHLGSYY
# Procedure, shortened: (§1)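 Binding signal is defined as a hexamer's read frequency for one factor over its frequency for the tag-only sample. To obtain reads, GST-fused human transcription factors were expressed in yeast, captured on glutathione beads, barcoded with DNA and pooled with that sample. Pools met 200 nmole of a 16-mer random double-stranded DNA library in Tris/NaCl/DTT/glycerol buffer for 30 min at room temperature before washing, 0.1% formaldehyde crosslinking, proximity ligation (BsaI/T4 ligase, 1 h, 37 °C), PCR and Illumina NextSeq500 sequencing.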
# ELK1 = biological target: T2, ELK1 (Homo sapiens, UniProt P19419 1-428)
# T2 sequence: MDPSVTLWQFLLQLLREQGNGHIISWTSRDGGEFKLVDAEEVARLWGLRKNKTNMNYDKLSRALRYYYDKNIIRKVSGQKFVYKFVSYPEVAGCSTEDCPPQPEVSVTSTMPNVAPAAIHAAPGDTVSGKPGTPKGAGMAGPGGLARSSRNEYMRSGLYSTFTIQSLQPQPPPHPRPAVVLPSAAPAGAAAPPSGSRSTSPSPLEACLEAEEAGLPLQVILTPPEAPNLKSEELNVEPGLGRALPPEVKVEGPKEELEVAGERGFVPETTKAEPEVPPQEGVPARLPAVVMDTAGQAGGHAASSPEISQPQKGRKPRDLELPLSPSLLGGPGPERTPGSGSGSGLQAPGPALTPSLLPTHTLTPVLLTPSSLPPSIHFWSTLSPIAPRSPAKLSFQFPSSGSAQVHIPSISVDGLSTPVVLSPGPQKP
# Procedure, shortened: as §1
# GABPA = biological target: T3, GABPA (Homo sapiens, UniProt Q06546 1-454)
# T3 sequence: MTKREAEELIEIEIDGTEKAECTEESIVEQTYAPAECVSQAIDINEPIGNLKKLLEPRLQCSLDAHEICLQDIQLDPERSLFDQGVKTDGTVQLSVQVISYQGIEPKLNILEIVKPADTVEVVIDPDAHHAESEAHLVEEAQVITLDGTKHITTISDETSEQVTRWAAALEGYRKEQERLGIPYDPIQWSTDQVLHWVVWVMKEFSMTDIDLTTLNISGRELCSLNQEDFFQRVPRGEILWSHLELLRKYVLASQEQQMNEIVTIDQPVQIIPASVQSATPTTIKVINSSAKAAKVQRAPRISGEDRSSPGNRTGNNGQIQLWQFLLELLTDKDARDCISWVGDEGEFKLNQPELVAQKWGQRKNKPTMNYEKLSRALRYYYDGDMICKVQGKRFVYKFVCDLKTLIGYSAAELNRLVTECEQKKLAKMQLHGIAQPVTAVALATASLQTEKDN
# Procedure, shortened: as §1
# ERG = biological target: T4, ERG (Homo sapiens, UniProt P11308 1-479)
# T4 sequence: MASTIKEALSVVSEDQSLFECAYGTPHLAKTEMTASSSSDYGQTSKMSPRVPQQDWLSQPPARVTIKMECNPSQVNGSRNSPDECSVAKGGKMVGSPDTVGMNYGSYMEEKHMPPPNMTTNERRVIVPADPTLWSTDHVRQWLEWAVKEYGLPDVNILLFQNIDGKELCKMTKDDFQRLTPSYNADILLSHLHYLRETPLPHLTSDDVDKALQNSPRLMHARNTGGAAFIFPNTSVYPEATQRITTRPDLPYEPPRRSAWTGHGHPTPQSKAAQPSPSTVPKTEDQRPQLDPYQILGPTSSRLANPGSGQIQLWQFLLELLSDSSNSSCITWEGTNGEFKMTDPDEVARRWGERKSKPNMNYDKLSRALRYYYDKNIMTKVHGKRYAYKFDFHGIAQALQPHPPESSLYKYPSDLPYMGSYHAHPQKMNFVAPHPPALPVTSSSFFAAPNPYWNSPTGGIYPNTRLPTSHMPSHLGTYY
# Procedure, shortened: as §1
# ELF1 = ELF1 (Homo sapiens, UniProt P32519 1-619)
# Procedure, shortened: as §1
# EHF = biological target: T5, EHF (Homo sapiens, UniProt Q9NZC4 1-300)
# T5 sequence: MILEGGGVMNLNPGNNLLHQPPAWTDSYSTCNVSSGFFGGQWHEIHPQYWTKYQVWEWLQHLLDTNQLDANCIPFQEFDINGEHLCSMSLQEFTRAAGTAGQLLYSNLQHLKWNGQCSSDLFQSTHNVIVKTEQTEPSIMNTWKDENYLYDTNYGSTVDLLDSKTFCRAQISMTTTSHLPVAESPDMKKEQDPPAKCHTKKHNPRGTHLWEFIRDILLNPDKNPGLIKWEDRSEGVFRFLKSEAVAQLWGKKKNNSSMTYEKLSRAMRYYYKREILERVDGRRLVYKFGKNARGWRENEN
# Procedure, shortened: as §1
# SPI1 = SPI1 (Homo sapiens, UniProt P17947 1-270)
# Procedure, shortened: as §1
# SPIB = SPIB (Homo sapiens, UniProt Q01892 1-262)
# Procedure, shortened: as §1
# ELK3 = biological target: T6, ELK3 (Homo sapiens, UniProt P41970 1-407)
# T6 sequence: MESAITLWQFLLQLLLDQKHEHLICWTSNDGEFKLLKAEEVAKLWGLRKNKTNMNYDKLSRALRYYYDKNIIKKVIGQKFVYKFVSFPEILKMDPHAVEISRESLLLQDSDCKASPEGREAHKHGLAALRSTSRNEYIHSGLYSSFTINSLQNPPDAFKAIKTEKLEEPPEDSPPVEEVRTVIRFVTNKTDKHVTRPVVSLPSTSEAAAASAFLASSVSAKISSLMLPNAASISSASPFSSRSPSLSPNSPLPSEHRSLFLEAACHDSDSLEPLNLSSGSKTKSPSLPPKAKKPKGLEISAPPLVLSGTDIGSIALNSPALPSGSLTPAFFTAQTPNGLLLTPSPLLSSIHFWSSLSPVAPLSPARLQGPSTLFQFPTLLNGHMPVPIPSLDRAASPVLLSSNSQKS
# Procedure, shortened: as §1
# Sequence of ELF1 (P32519 whole entry): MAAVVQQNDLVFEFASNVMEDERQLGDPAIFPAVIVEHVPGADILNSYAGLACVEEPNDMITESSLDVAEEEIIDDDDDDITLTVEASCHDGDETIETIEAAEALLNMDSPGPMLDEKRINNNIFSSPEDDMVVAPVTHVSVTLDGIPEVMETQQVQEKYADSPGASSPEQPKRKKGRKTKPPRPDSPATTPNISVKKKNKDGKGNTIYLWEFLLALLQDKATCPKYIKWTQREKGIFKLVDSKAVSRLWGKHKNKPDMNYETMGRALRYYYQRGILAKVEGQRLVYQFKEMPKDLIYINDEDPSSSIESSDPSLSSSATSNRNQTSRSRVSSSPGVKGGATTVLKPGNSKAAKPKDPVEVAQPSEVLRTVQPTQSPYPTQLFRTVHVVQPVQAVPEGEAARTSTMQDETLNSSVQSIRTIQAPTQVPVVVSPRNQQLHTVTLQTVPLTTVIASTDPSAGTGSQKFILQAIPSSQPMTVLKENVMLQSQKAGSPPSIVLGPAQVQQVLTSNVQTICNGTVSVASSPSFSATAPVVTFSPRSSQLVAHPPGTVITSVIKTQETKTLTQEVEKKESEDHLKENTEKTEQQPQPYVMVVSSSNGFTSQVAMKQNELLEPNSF
# Sequence of SPIB (Q01892 whole entry): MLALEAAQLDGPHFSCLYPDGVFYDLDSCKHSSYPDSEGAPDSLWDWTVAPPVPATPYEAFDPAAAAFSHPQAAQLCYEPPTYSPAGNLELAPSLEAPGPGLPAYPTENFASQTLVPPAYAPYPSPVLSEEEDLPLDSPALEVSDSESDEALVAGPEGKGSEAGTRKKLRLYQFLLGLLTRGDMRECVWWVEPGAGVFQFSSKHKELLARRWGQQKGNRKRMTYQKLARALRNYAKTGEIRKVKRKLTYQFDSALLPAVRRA
sequence,measurement,setting,value
ACATTT,binding signal,FLI1,"1.63 fold enrichment (6-mer frequency, TF over GST control)"
same,binding signal,ELK1,"1.48 fold enrichment (6-mer frequency, TF over GST control)"
same,binding signal,GABPA,"1.43 fold enrichment (6-mer frequency, TF over GST control)"
same,binding signal,ERG,"1.56 fold enrichment (6-mer frequency, TF over GST control)"
same,binding signal,ELF1,"1.46 fold enrichment (6-mer frequency, TF over GST control)"
same,binding signal,EHF,"1.49 fold enrichment (6-mer frequency, TF over GST control)"
same,binding signal,SPI1,"1.41 fold enrichment (6-mer frequency, TF over GST control)"
same,binding signal,SPIB,"1.53 fold enrichment (6-mer frequency, TF over GST control)"
same,binding signal,ELK3,"1.36 fold enrichment (6-mer frequency, TF over GST control)"
